CHO-K1 Ca antag – nonselective inhibitor or artifact in parental CHO-K1 cells. ATP-induced calcium, Fluo-8 fluorescence. inhibition, % at 3 µM. hit rate 0.6% among 360,000. AID 602250;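 active = inhibition above a per-plate cutoff, the plate's mean sample inhibition plus 3 SD, cut at about 24% in these data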;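 also: 0% = DMSO plus EC80 ATP and 100% = DMSO alone without ATP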
M1 ag parental – counter-screen for M1 agonists: effect in parental CHO-K1 cells | Fluo-8 calcium fluorescence; scaled to maximal ATP response, vehicle zero | activation, % at 3 µM | hit rate 0.48% among 360,000; in the data active = activation above about 15%;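 also: untransfected CHO-K1 host cells lacking M1 receptor as counterscreen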
TMEM16A act – TMEM16A chloride channel activators or potentiators, primary screen, cell-based, HTS; AID 623877, 2012; Anoctamin-1 (Mus musculus), Q8BHY3; B-score at 10 µM; HEK293 TMEM16A/YFP-H148Q/I152L, iodide quench fluorescence; active compounds read low; hit rate 0.3% among 340,000;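 active = fluorescence-ratio B-score plate-corrected deviation score at least 3 library SD below zero, with starting fluorescence score within 5 deviations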;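 also: channel opened by trigger with iodide after compound preincubation; score built on the fluorescence ratio of max minus min over baseline; more negative score means more quench and so TMEM16A activation or potentiation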
Target sequence (Q8BHY3 whole entry, looked up): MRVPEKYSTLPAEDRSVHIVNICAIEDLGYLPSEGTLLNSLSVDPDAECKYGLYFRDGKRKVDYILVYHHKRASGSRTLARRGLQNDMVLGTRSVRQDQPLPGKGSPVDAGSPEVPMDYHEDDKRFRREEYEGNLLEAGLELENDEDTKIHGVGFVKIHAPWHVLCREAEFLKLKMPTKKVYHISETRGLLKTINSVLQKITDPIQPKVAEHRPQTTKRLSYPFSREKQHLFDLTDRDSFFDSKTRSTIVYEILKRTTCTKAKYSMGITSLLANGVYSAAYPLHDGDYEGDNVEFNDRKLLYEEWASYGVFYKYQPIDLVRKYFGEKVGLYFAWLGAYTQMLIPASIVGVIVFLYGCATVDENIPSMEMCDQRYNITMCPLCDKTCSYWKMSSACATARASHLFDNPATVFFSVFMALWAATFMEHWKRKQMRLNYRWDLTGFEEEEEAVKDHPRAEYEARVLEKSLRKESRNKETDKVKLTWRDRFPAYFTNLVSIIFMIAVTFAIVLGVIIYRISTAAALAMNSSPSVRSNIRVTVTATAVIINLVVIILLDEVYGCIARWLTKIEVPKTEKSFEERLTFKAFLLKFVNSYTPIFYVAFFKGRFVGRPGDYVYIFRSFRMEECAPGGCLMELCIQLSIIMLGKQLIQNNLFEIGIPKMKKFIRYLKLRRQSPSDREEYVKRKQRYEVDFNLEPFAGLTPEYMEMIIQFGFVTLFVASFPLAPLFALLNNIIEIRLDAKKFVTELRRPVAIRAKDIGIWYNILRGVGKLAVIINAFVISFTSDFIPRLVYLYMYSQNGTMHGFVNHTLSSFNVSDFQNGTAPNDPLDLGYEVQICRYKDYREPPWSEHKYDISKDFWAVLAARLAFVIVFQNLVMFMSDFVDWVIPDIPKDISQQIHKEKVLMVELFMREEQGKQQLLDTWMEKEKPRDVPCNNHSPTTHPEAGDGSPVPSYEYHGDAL
ANO1 block – TMEM16A chloride channel inhibitors, primary screen, cell-based, HTS. hit rate 1.2% among 310,000. Anoctamin-1 (Mus musculus), Q8BHY3. normalized B-score (activity score, 25-100; higher = stronger inhibition) at 10 µM. HEK293 TMEM16A/YFP iodide influx fluorescence, ionomycin;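 active = ratio plate-corrected score three or more library SD toward inhibition, starting fluorescence score within five deviations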;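 also: score derived from kinetic fluorescence span divided by baseline fluorescence per well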
M1 PAM parental – nonselective calcium activators in parental CHO-K1 cells, primary screen, counter-screen for M1 PAM project, cell-based, Fluo-8 calcium fluorescence, full deck, 1536-well; ATP EC20; 0% at ATP EC20, 100% at ATP max; activation, % at 3 µM; hit rate 0.02% among 360,000;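 active = activation above the run cutoff, the mean activation of all test compounds plus 3 SD, cut at about 40% in these data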;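 also: peak over basal fluorescence ratio in a 140 s read after ATP addition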
NTR1 agonist – agonists of human NTR1, primary screen, imaging, U2OS cells, beta-arrestin-GFP, high content. Neurotensin receptor type 1 (Homo sapiens), P30989. NTR1-U2OS beta-arrestin-GFP spot imaging, agonist mode. hit rate 0.17% among 330,000. activation, % at 20 µM;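 active = activation at or above 40% of the spot to cytoplasm intensity ratio, with at least 20 cells analyzed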;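 also: 0% = DMSO without peptide and 100% = 100 nM NTR1 peptide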
The depositor's hits bear a star; i = inactive; . = no result shown. Shown are actives, neighbours in structure and some others; about 2.2% of the full set was active somewhere.

SMILES	CHO-K1 Ca antag	M1 ag parental	TMEM16A act	ANO1 block	M1 PAM parental	NTR1 agonist
CCCCN(C(=O)c1ccc(S(=O)(=O)N(C)C)cc1)c1ccccc1	-17	1	i	i	18	1
CCOC(=O)Cc1c(C)nc2c(-c3ccc(Cl)cc3)c(C)nn2c1C	2	1	-4.8*	i	6	-1
O=C(Cc1cccc2ccccc12)N/N=C/c1ccc(F)cc1	-20	4	i	i	9	5
CC(C)(C)c1ccc2cc(F)cc(F)c2n1	14	1	.	.	15	.
NC(c1csc(NC(=O)c2cccc(OC(F)(F)F)c2)n1)c1ccccc1Cl (stereo not given)	1	4	.	.	19	.
O=C(COc1ncnc2ccccc12)N1CCN(S(=O)(=O)c2ccc(Cl)cc2)CC1	63*	0	i	i	0	-1
COc1ccc(N(C(=O)Cc2cccs2)C(C(=O)NC2CCCCC2)c2cccn2C)cc1OC (stereo not given)	-5	-1	-5.4*	i	11	-1
O=C(Oc1ccc2c(=O)c(Oc3ccc4ccccc4c3)coc2c1)c1ccco1	-10	1	-5.9*	i	9	-2
CC1=C(C(=O)N2CCCCCC2)CC(CC(=O)NCCc2ccccn2)C(=O)N1Cc1ccc(F)cc1 (stereo not given)	-13	0	.	.	-1	.
CC1CC(C)CN(C(=O)CSCC(=O)Nc2nc(-c3cccs3)cs2)C1 (stereo not given)	-1	8	i	i	17	4
O=C(Nc1cc(S(=O)(=O)N2CCCCC2)ccc1Cl)c1ccccc1NS(=O)(=O)c1ccc(F)cc1	21	12	i	25*	2	.
COc1ccc(C(CNC(=O)c2ccc(N3CCCC3=O)cc2)N(C)C)cc1 (stereo not given)	-5	7	i	25*	9	0
CC(C)C[C@H](NC(=O)c1nc[nH]c1C(=O)N[C@@H](CCCCNC(=O)OC(C)(C)C)C(=O)OC(C)(C)C)C(=O)OC(C)(C)C	11	-1	-5*	i	-13	22
O=C(O)c1ccc(N/N=C/C=C/c2ccc([N+](=O)[O-])o2)cc1	14	12	i	i	-1	-3
CC(C)(CNC(=S)NCCc1ccccc1)CNC(=S)NCCc1ccccc1	28*	12	i	.	-10	.
CC(C)Cn1c(-c2ccc(Br)cc2)c[nH]c1=S	-23	15*	i	i	24	5
COc1ccccc1NC(=O)c1csc(-n2nc(C)cc2C(F)(F)F)n1	-4	0	-4.7*	i	26	1
Cc1ccc(NC(=O)c2ccc(C)cc2)cc1	6	-1	i	i	-12	-4
CCOC(=O)c1c(CSc2ccc(CC)cc2)oc2ccc(O)c(CN(C)C)c12	6	7	i	100*	1	14
Cc1ccc(SCC(=O)OCC(=O)N(C)CC(=O)Nc2ccc(F)cc2)cc1C	-16	46*	i	i	18	-1
O=C1c2cccc(NCCCNCCO)c2C(=O)c2cccc(NCCCNCCO)c21	-6	0	i	.	11	.
CCC(C)NC(=O)C1CCN(S(=O)(=O)c2cc([N+](=O)[O-])ccc2Cl)CC1 (stereo not given)	-11	1	i	i	21	-1
COC(=O)c1ccc(CSc2nnc(NCc3ccccc3)s2)o1	-4	0	i	i	9	-2
O=C(CSCC(=O)N1CCCCC1)Nc1nc(-c2cccs2)cs1	11	5	i	25*	-5	1
COc1ccc(NC(=O)NC(C)c2ccccc2)cc1 (stereo not given)	-7	1	i	i	9	-2
SMILES	CHO-K1 Ca antag	M1 ag parental	TMEM16A act	ANO1 block	M1 PAM parental	NTR1 agonist
N#C/C(=C\c1cn(-c2ccccc2)nc1-c1cc2ccccc2o1)c1nc2ccccc2[nH]1	4	0	i	i	-2	2
COC(=O)c1sc(NC(=O)CSc2nnnn2-c2ccc(C)cc2C)nc1C	26*	0	i	i	-6	4
CC1(C)CC(=O)C(C(c2ccc3c(c2)OCO3)C2C(=O)CC(C)(C)CC2=O)C(=O)C1	0	0	.	.	2	.
O=C(NCc1ccc(F)cc1)OC1CC2CC1[C@H]1CCCCN1C2=O (stereo not given in full)	-1	0	.	.	9	.
Cc1ccc(S(=O)(=O)N2CCC(C(=O)OCC(=O)N3C(C)CCCC3C)CC2)cc1C (stereo not given)	-8	2	.	.	7	.
CCOC(=O)c1sc(NC(=O)Nc2cccc(Cl)c2)cc1C	39*	18*	i	i	-6	34
Cc1ccc(SCc2ccc(C(=O)N3CCCC3)cc2)cc1	-13	4	i	i	21	4
COc1c(O)cc2c(c1O)C(=O)CC(c1ccccc1)O2 (stereo not given)	.	.	.	.	.	-1
Cc1ccc(C)c(N2CCN(C(=O)CCS(=O)(=O)c3ccc4c(c3)NC(=O)CO4)CC2)c1	-3	17*	i	i	3	2
CCCCN(C(=O)c1ccc(S(=O)(=O)N(C)C)cc1)c1nc2ccccc2s1	-1	0	-9*	i	19	4
CC(C)CCN(C(=O)c1cc(=O)[nH]c2ccccc12)c1c(N)n(Cc2ccccc2)c(=O)[nH]c1=O	5	7	i	.	-6	0
COc1ccc(S(=O)(=O)N(C)CC(=O)NCC2CCCO2)cc1OC (stereo not given)	-5	0	i	i	-8	0
COc1cc(/C=C/C(=O)OCC(=O)N(CC(C)C)c2c(N)n(Cc3ccccc3)c(=O)[nH]c2=O)ccc1O	-10	4	-22*	.	13	.
CC(O)(c1ccccc1)c1ccc2ccccc2n1 (stereo not given)	-12	0	i	.	24	.
Nc1nc(Nc2cccc(F)c2)nc(NCCO)c1[N+](=O)[O-]	-12	15*	i	i	19	0
COc1cc(/C=N/NC(=O)c2ccccn2)ccc1OC(=O)c1ccccc1Br	27*	3	i	i	-7	25
CNC(=O)/C(C#N)=C/c1ccc(-c2ccccc2[N+](=O)[O-])o1	27*	0	i	i	-18	0
COC(=O)[C@]12CCCCC=C1N(Cc1ccc(Cl)cc1Cl)C(=O)[C@H](CC(=O)NCc1cccc(C(F)(F)F)c1)C2	-18	1	.	.	5	.
O=C(C1CCN(c2nnc(-n3cccc3)s2)CC1)N1CCCCC1	-15	1	i	i	13	0

Screens (PubChem)
